Measured values: PubChem BioAssay AID686978 (National Center for Advancing Translational Sciences (NCATS), 2013)
Hit rate of the full screen: of about 420,000 compounds, about 64,000 (15%) were called active. Inconclusive results (about 27%) are left out. These entries were drawn from the full list. Unmarked numbers belong to inactive results. The call rests on the fitted dose curve; in most records, active means well fitted inhibition curve with a large enough effect; inconclusive means small, poorly fitted or top-dose-only effect; inactive means flat fitted curve, though single readings scatter.

Experiment: qHTS for Inhibitors of human tyrosyl-DNA phosphodiesterase 1 (TDP1): qHTS in cells in absence of CPT; further: nearly all actives have a fitted effect of over 55% in size
Conditions: DT40 Tdp1-/- hTDP1 cells, no CPT, ATP luminescence, 48 h; activity change, negative = growth inhibition: at 46.2 µM (top of the series)
Outline: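 Stably hTDP1-transfected Tdp1-null chicken DT40 cells were treated with library compounds minus camptothecin and grown for at least 48 hr at 37 °C, after which cellular ATP was quantified by luminescence.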
On the % scale 0 is the no-effect control and ±100 the full control effect; potency means the concentration at half of the fitted maximal effect.

| SMILES | activity change, negative = growth inhibition [%] | Potency |
| --- | --- | --- |
| COC(=O)CNC(=O)c1ccc(OC2CCN(C(=O)C3CC3)CC2)cc1 | 11.2 |  |
| O=C(c1cccs1)n1nc(NCc2ccccc2)nc1NCc1ccccc1 | -25.3 |  |
| CC(=O)c1cccc(-c2cnc3c(NC=O)cc(-c4ccc(N5CCN(C)CC5)cc4)cn23)c1 |  | 16.4 µM (active) |
| CCCNC(=O)N1CCC(c2ccc3c(c2)OCO3)CC1 | 5.53 |  |
| CCO[C@H]1OC(C(=O)N2CCOCC2)=C[C@@H](c2ccc3c(c2)OCO3)[C@@H]1CCCO | 2.7 |  |
| COC(=O)c1cn(CC(=O)NCc2cccs2)c2ccccc12 | 0.284 |  |
| O=c1[nH][nH]c(C(F)(F)F)c1C=NCc1ccccc1Cl | -5.68 |  |
| Cc1ccc(SCC(=O)Nc2nncs2)cc1 | 0.103 |  |
| Cc1nc2cccnc2nc1C | 10.1 |  |
| CC(C)CCOc1ccc(C(=O)Nc2cc(S(=O)(=O)N3CCOCC3)ccc2N2CCOCC2)cc1 |  | 5.8 µM (active) |
| CC1(C(=O)Nc2cccc3c2CCCC3)CCN1C(=O)C1(c2ccccc2)CC1 (stereo not drawn) |  | 14.6 µM (active) |
| Cc1cccc(S(=O)(=O)c2cn(Cc3ccccc3)c3cc(N4CCOCC4)c(F)cc3c2=O)c1 |  | 20.6 µM (active) |
| CCCC(=O)N1c2ccccc2NC2=C(C(=O)CCC2)C1c1ccc(F)cc1 (stereo not drawn) | -8.27 |  |
| Cc1cccc(CS(=O)(=O)c2ncc(Cl)c(C(=O)Nc3ccc(F)cc3)n2)c1 |  | 1.84 µM (active) |
| O=C(Nc1ccc(-c2nc3cc(NC(=O)c4ccccc4Cl)ccc3o2)cc1)c1ccccc1Cl |  | 2.91 µM (active) |
| CC(C)(C)NC(=O)CN(C(=O)c1csnn1)c1ccccc1-c1ccccc1 | -24.9 |  |
| CCN1CCN(CCCNC(=O)c2cnn(-c3ccc(C)cc3C)c2C2CCN(C(=O)OC(C)(C)C)CC2)CC1 |  | 20.6 µM (active) |
| CCOC(=O)N1CCN(C(=O)c2ccc(CN(c3ccc(C)c(C)c3)S(C)(=O)=O)cc2)CC1 |  | 23.1 µM (active) |
| CCc1nnc(NC(=O)c2sc3nc(C)cc(COC)c3c2N)s1 | -9.29 |  |
| Cc1cccc(NC(=O)c2cccc(C(F)(F)F)c2)c1 | -24 |  |
| CCn1nnc(NC(=O)c2cc(Cl)c(OC)c(Cl)c2)n1 | -21.1 |  |
| CCCCNC(=O)C1(O)c2ccccc2NC(=O)N1c1ccc(Cl)cc1 (stereo not drawn) | 0.754 |  |
| CC1CN(C2CCN(C(=O)COc3ccccc3)CC2)CC(C)O1 (stereo not drawn) | -11.5 |  |

| SMILES | activity change, negative = growth inhibition [%] | Potency |
| --- | --- | --- |
| CC(=O)Nc1ccc(S(=O)(=O)NC2(C(F)(F)F)C(=O)NC(C)=C2C#N)cc1 (stereo not drawn) | -6.96 |  |
| O=c1c(CCc2ccccc2)nc2cncnc2n1C1CC1 | -20.2 |  |
| O=C(CSc1nn(-c2ccc(F)cc2)c(=S)s1)NC1CCS(=O)(=O)C1 (stereo not drawn) | -16.7 |  |
| Cn1c(=O)c(Sc2ccc(Cl)cc2)c(O)c2ccccc21 | -22.1 |  |
| Cc1cccc(NC(=O)c2cccnc2Cl)n1 | 21.4 |  |
| COc1cccc(COC(=O)C2CCN(S(=O)(=O)c3cccs3)CC2)c1OC | 0.105 |  |
| Cn1c(=O)c2cc(NC(=O)NCCc3cccs3)ccc2n1Cc1cccc(C(F)(F)F)c1 |  | 23.1 µM (active) |
| O=C(O)C1CCN(C(=O)OCc2ccccc2)CC1 | 0.979 |  |
| Cn1c(=O)oc2cc(S(=O)(=O)CCC(=O)NCCc3ccc(Cl)cc3)ccc21 | 5.12 |  |
| Nc1nnc2c(C(F)(F)F)nc3ccccc3n12 | -21.9 |  |
| CCCc1[nH]nc2c1C(C1CC=CCC1)C(C#N)=C(N)O2 (stereo not drawn) |  | 13 µM (active) |
| CC(C)c1nc2ccc(C(=O)O)cc2[nH]1 | 10.6 |  |
| COc1ccccc1N(C)S(=O)(=O)c1ccc(C(=O)NC2CCCCCC2)cc1 |  | 23.1 µM (active) |
| NC(=O)c1sc2nc3c(c(-c4ccccc4)c2c1N)CCC3 |  | 13 µM (active) |
| Cc1cc(C)n(-c2c(F)c(F)c(COC(=O)c3ccccc3)c(F)c2F)n1 | -20.9 |  |
| O=C(Nc1cc(S(=O)(=O)N2CCOCC2)ccc1N1CCOCC1)c1c(F)cccc1Cl | -28.8 |  |
| COc1cccc(CN(C)C(=O)CC[C@H]2O[C@@H](n3cnc4c(NC(=O)c5ccccc5)ncnc43)[C@H](O)[C@@H]2O)c1 | -11.4 |  |
| Cc1cccc(CSc2nc3ccncc3n2Cc2ccc(C(=O)O)cc2)c1 | -2.18 |  |
| O=C(Cc1ccc(Br)cc1)NCCc1ccccc1 | -19.9 |  |
| Cn1nc(C(=O)OCC(=O)N(Cc2ccccc2)C(C)(C)C)c2ccccc2c1=O | -26.5 |  |
| CCOc1ccc(CCNC(=O)COC(=O)c2ccc(C)c(S(=O)(=O)N3CCOCC3)c2)cc1OCC | -3.81 |  |
| CN1CCC[C@@H]1CCO[C@](C)(c1ccccc1)c1ccc(Cl)cc1 |  | 26.6 µM (active) |
| Cc1noc(C)c1NC(=O)Nc1ccc2c(c1)C(=O)N([C@H](C)CO)C[C@H](C)[C@@H](CN(C)C(=O)Nc1ccc(C(F)(F)F)cc1)O2 | -3.6 |  |

| SMILES | activity change, negative = growth inhibition [%] | Potency |
| --- | --- | --- |
| Cc1ccc(S(=O)(=O)N2CCOCC2)cc1NC(=O)c1ccncc1 | -13.4 |  |
| CCc1ccc(S(=O)(=O)Nc2ccc(C)c(NS(C)(=O)=O)c2)cc1 | -1.78 |  |
| CCNC(=O)C1CCCN(C(=O)c2ccc(OC)cc2OC)CC1 (stereo not drawn) | -2.02 |  |
| CC(=O)N1Cc2cc(C(=O)NCc3cccc(F)c3)nc(-c3cccc(C4=CCCCC4)c3)c2[C@H]1CCO |  | 16.4 µM (active) |
| CC(=O)c1ccc(OCCN2CCOCC2)cc1 | -1.61 |  |
| CCN1CCN(C(=O)/C=C\C(=O)O)CC1 | -12 |  |
| O=C(NNC(=O)c1cccc(S(=O)(=O)Nc2ccc(Cl)cc2)c1)c1ccc(=O)[nH]c1 | 27.3 |  |
| CCn1cc(C(=O)N2CCN(c3cc(Cl)ccc3C)CC2)c(=O)c2cc(S(=O)(=O)N3CCCC3)ccc21 |  | 25.9 µM (active) |
| O=C(CN1C(=O)NC2(CCCCC2)C1=O)NCCc1c[nH]c2ccccc12 | -15.7 |  |
| Cc1nc2ccc(C(=O)O)cc2[nH]1 | -0.0869 |  |
| COC(=O)c1onc(-c2c(OC)cc(OC)cc2OC)c1C(=O)OC | -7.15 |  |
| C[C@@H]1CN([C@H](C)CO)C(=O)CCCn2nncc2CO[C@@H]1CN(C)C(=O)OCc1ccccc1 | -13.2 |  |
| FC(F)Oc1ccccc1C1CC(c2ccc(Br)s2)Nc2ncnn21 (stereo not drawn) |  | 16.4 µM (active) |
| CC(=O)C1=C(C)NC(=O)NC1c1cc(Br)ccc1OCC#N (stereo not drawn) | 1.02 |  |
| Cn1nnc(NC(=O)CSc2ncn[nH]2)n1 | -0.455 |  |
| Cc1ccc2nsnc2c1NC(=O)c1ccccc1[N+](=O)[O-] | -17.5 |  |
| O=C(CSC1CC(=O)N(CCc2ccccc2)C1=O)Nc1ccc(Cl)cc1 (stereo not drawn) | -19.9 |  |
| Nc1nnc(SCC(=O)NCC(=O)Nc2ccc(F)c(F)c2F)s1 | -20.9 |  |
| COc1cccc(NC(=O)CS(=O)(=O)c2cn(CC(=O)N3CCOCC3)c3ccccc23)c1 | 0.349 |  |
| CC12C(=O)N(c3ccccc3)C(=O)C1C(c1ccccc1)N1CCCN12 (stereo not drawn) | -2.82 |  |
| O=C(CS(=O)(=O)Cc1ccccc1)NCC1CCCO1 (stereo not drawn) | -15 |  |
| COc1ccccc1CNC(=O)COC(=O)c1cccs1 | -1.27 |  |
| C[C@H]1CN([C@@H](C)CO)S(=O)(=O)c2ccc(-c3cccc(F)c3)cc2O[C@@H]1CN(C)C | -15.1 |  |

| SMILES | activity change, negative = growth inhibition [%] | Potency |
| --- | --- | --- |
| O=C(O)c1ccc(/C=N/Nc2nc(N3CCCCC3)nc(N3CCCCC3)n2)cc1 | -9.34 |  |
| Cc1cccc(NC(=O)Cn2cc(S(=O)(=O)Cc3ccccc3Cl)c3ccccc32)c1 |  | 20.6 µM (active) |
| COc1ccccc1-c1cc2nc(C)c(CCC(=O)NC3CCCCC3)c(C)n2n1 | -19.4 |  |
| Cc1ccc2nc(-c3ccncc3)cc(C(=O)Nc3ccc4c(c3)OCCO4)c2c1 |  | 10.3 µM (active) |
| Cc1ccccc1C(=O)Nc1ccc(N2CCCCCC2)cc1 |  | 9.2 µM (active) |
| CC(C)N(Cc1nc(-c2ccc3c(c2)OCO3)no1)CC1CCC(=O)N1 (stereo not drawn) | 8.55 |  |
| CCOC(=O)CNC(=O)c1nn(-c2cccc(OC)c2)c(=O)c2ccccc12 | -15.7 |  |
| CC(=O)Nc1ccc(S(=O)(=O)NC(C)C(=O)OCC(=O)NC2CCCC2)cc1 (stereo not drawn) | -5.16 |  |
| CCCCn1c(N)c(N(CCC(C)C)C(=O)c2ccc(COc3ccccc3)o2)c(=O)[nH]c1=O | -8.96 |  |
| COc1ccc(N(C(=O)c2cccnc2)S(=O)(=O)c2ccc(OC)c(OC)c2)cc1 | -21 |  |
| c1ccc(Cn2nnc3c(N4CCCCC4)ncnc32)cc1 |  | 8.91 µM (active) |
| COc1cc(CO)ccc1OCC(=O)Nc1cccc2ccccc12 | -4.31 |  |
| Nc1nnnn1/N=C/c1cccc(Br)c1 | -16.5 |  |
| C=CCc1cccc2cc(C(=O)N3CCN(C(=O)OCC)CC3)c(=O)oc12 | -27.4 |  |
| CCc1ccc(NC(=O)N2CCc3ccccc3C2)cc1 | -15 |  |
| Nc1nnnn1/N=C/c1cc([N+](=O)[O-])ccc1O | -19 |  |
| Cc1ccccc1OCC(=O)Nc1c(C(=O)Nc2ccccc2F)oc2ccccc12 | -18.9 |  |
| O=C(Cc1ccc(S(=O)(=O)N2CCOCC2)s1)NCCOc1ccccc1F | -16.1 |  |
| O=C1OCCC1=COCCCCOC=C1CCOC1=O | -11.8 |  |
| CCOc1ccccc1C1CC(c2cccc(NS(C)(=O)=O)c2)=NN1C(=O)c1ccccc1 (stereo not drawn) | -12 |  |
| Cc1ccc(NC(=O)Cn2nc(C)c3ccccc3c2=O)c(C)c1 | -20.9 |  |
| Cc1ccc(S(=O)(=O)CCC(=O)OCC(=O)N(C)C2CCS(=O)(=O)C2)cc1 (stereo not drawn) | -9.23 |  |
| CCCc1c(C(=O)Nc2ccc(F)cc2)cnn1-c1ccccc1 |  | 14.6 µM (active) |

| SMILES | activity change, negative = growth inhibition [%] | Potency |
| --- | --- | --- |
| O=C1C(=O)N(c2ccccc2)C(c2ccccc2)C1c1ccccc1 (stereo not drawn) | 10.2 |  |
| CCOC(=O)c1c(-n2cnnn2)sc(C)c1C | -3.42 |  |
| CSc1nc2ccc(NC(=O)c3c(F)cccc3F)cc2s1 | -1.17 |  |
| O=C1CCCc2c1nc(-c1cccc(Cl)c1)n2O | -24.8 |  |
| O=C(c1ccco1)N1CCN(CCOc2ccccc2)CC1 | -12.4 |  |
| Cc1ccc2c(cnn2C(=O)CCC(=O)NC2CCCC2)c1 | -21.2 |  |
| CCOC(=O)/C(C#N)=C/c1ccc(N2CCCCC2)cc1 | 3.19 |  |
| CCC12CN3CC(CC)(CN(C1)C31C(=O)N(C)c3ccc(C)cc31)C2=O (stereo not drawn) | -22.5 |  |
| COc1ccc(-c2[nH]nc3c2C(c2ccncc2)C(C#N)=C(N)O3)cc1 (stereo not drawn) | -26.7 |  |
| CCc1cc(Br)ccc1NC(=O)C1CCCO1 (stereo not drawn) | 2.43 |  |
| COCCCNc1ccn2nc(-c3ccc(CC(C)C)cc3)cc2n1 | -25.7 |  |
| O=S(=O)(c1ccc(Br)c2ccccc12)N1CCOCC1 | -4.4 |  |
| COc1cccc(Nc2ncc3ncc(=O)n(C4CC4)c3n2)c1 |  | 11.6 µM (active) |
| COc1ccc(-c2ccc3c(c2)[C@@H]2C[C@H](N(C)S(=O)(=O)c4ccccc4)[C@H]([C@H](C)O)C(=O)N2CC3)cc1 |  | 16.4 µM (active) |
| CCOc1[nH]n(-c2ccc(Cl)cc2)c(=O)c1C=Nc1ccc(O)cc1 |  | 5.17 µM (active) |
| CCOc1ccc(C2C3=C(CCCC3=O)N(CC(=O)O)C3=C2C(=O)CCC3)cc1 | -10.5 |  |
| COc1ccc(OCCCCN2CCC(C)CC2)cc1 | -0.61 |  |
| COc1ccc(NC(=O)CCCC(=O)c2ccccc2)cc1 | -6.59 |  |
| CCC(=O)NC(=S)Nc1ccc(NC(=O)c2ccco2)c(Cl)c1 | -4.57 |  |
| CC(C)[C@H](NC(=O)N1c2ccccc2NC(=O)[C@@H]1C(C)C)C(=O)N[C@H](C(=O)O)c1ccccc1 | 5.29 |  |
| Cc1ccc(NC(=O)Nc2ccc3oc(C)nc3c2)cc1 | -25.8 |  |
